From paper PMC5515408, “Sequence-specific DNA binding by MYC/MAX to low-affinity non-E-box motifs”
In all, about 5,000 sequences were measured (“log2 normalized fluorescence”: median about 0.089, highest 2% from about 0.81 on). The sample as a whole holds a higher share of the highest values than the screen did.

Each sequence was assayed against MYC (p64);MAX (p21), in MYC:MAX (human;human, UniProt P01106-1;P61244-2 1-439;1-151, |) (assay: protein-binding microarray (anti-MAX antibody); PBM: 15 mM Tris-HCl pH 7.5, 100 mM KCl, 0.075% NP40, 7.5 mM beta-mercaptoethanol, 375 ng/ul BSA, 8 ng/ul poly(dA-dT):(dA-dT), 550 ng complex, 60 min, room tempe; high values mean tight binding). Conditions: protein: recombinant;recombinant; tags: 6xHis;6xHis; copies: 1;1; label: 3' end of printed strand (linker) attached to glass slide; dsDNA, one strand shown.
MYC (p64);MAX (p21), in MYC:MAX, sequence (P01106 16-454, chain 1 of 2): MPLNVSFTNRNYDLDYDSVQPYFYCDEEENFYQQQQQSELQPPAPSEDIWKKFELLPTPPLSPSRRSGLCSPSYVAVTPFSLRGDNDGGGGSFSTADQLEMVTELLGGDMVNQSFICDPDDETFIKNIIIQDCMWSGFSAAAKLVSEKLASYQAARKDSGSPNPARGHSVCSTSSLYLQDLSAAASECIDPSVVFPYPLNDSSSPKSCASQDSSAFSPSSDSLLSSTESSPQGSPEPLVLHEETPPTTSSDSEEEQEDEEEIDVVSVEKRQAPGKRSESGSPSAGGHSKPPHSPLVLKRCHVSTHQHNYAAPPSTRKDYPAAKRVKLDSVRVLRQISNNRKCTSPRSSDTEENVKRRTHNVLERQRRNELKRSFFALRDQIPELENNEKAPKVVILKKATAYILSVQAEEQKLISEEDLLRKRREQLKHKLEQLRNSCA
MYC (p64);MAX (p21), in MYC:MAX, sequence (P61244 other isoform, or with tags, fused parts or gaps |, chain 2 of 2): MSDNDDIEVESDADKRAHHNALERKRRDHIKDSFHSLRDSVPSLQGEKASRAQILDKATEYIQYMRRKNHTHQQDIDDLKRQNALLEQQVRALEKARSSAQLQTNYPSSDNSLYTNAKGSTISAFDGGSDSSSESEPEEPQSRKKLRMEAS
How it was run: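 A custom Agilent glass array held ~5000 unique 12-nt sequences in triplicate spots, made double-stranded by primer extension. His-tagged human MYC:MAX or MAX:MAX dimers (550 ng, produced in E. coli) were applied for 60 min at room temperature in Tris-KCl buffer, pH 7.5, with NP40, BSA and poly(dA-dT) competitor. Anti-MAX and secondary antibodies detected bound protein, with scanning at 543 nm, and binding is given as log2 normalized fluorescence.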

Row | Sequence | binding signal
1 | CCGGCTGAGTGTGAGTATTAATAGCTAAGATTACTATATCGACG | 0.101 log2 normalized fluorescence
2 | CCGGCTGAGCAACTGTATTAATAGCTAAGATTACTATATCGACG | 0.128 log2 normalized fluorescence
3 | CCGGCTGAGTATACGTATTAATAGCTAAGATTACTATATCGACG | 0.0171 log2 normalized fluorescence
4 | CCGGCTGACTTCAGGTATTAATAGCTAAGATTACTATATCGACG | 0.148 log2 normalized fluorescence
5 | CCGGCTGACTGGTCGTATTAATAGCTAAGATTACTATATCGACG | 0.229 log2 normalized fluorescence
6 | CCGGCTGATGTATCGTATTAATAGCTAAGATTACTATATCGACG | 0.124 log2 normalized fluorescence
7 | CCGGCTGAACGGACGTATTAATAGCTAAGATTACTATATCGACG | 0.0519 log2 normalized fluorescence
8 | CCGGCCACCACGTGGTATTAATAGCTAAGATTACTATATCGACG | 0.975 log2 normalized fluorescence
9 | CCGGCTTTCACATGGTATTAATAGCTAAGATTACTATATCGACG | 0.504 log2 normalized fluorescence
10 | CCGGCTGAAAGGCCGTATTAATAGCTAAGATTACTATATCGACG | 0.17 log2 normalized fluorescence
11 | CCGGCTGACACGTGCTTTTAATAGCTAAGATTACTATATCGACG | 0.771 log2 normalized fluorescence
12 | CCGGCTGACCTCTGGTATTAATAGCTAAGATTACTATATCGACG | -0.0273 log2 normalized fluorescence
13 | CCGGCTGACACGTGGGTTTAATAGCTAAGATTACTATATCGACG | 0.725 log2 normalized fluorescence
14 | CCGGCCAGCACGTGGTATTAATAGCTAAGATTACTATATCGACG | 0.793 log2 normalized fluorescence
15 | CCGGCTGACACGTGTTCTTAATAGCTAAGATTACTATATCGACG | 0.738 log2 normalized fluorescence
16 | CCGGCTTACACGTGGAATTAATAGCTAAGATTACTATATCGACG | 0.667 log2 normalized fluorescence
17 | CCGGCTGATGTTCTGTATTAATAGCTAAGATTACTATATCGACG | 0.261 log2 normalized fluorescence
18 | CCGGCTCACACGTGTTATTAATAGCTAAGATTACTATATCGACG | 0.827 log2 normalized fluorescence
19 | CCGGCGTATACGTGGTATTAATAGCTAAGATTACTATATCGACG | 0.202 log2 normalized fluorescence
20 | CCGGCTGACGAGATGTATTAATAGCTAAGATTACTATATCGACG | 0.0764 log2 normalized fluorescence
21 | CCGGCTGACACGTGTGCTTAATAGCTAAGATTACTATATCGACG | 0.818 log2 normalized fluorescence
22 | CCGGCTGACACGTCATGTTAATAGCTAAGATTACTATATCGACG | 0.5 log2 normalized fluorescence
23 | CCGGCTATCACGTGGTATTAATAGCTAAGATTACTATATCGACG | 0.71 log2 normalized fluorescence
24 | CCGGCTGACGTACGGTATTAATAGCTAAGATTACTATATCGACG | 0.112 log2 normalized fluorescence
25 | CCGGCTGAACTCGCGTATTAATAGCTAAGATTACTATATCGACG | 0.276 log2 normalized fluorescence
26 | CCGGCTGATTACGAGTATTAATAGCTAAGATTACTATATCGACG | 0.0125 log2 normalized fluorescence
27 | CCGGCAGACACGAGGTTTTAATAGCTAAGATTACTATATCGACG | 0.64 log2 normalized fluorescence
28 | CCGGCAGAGACGTGGTATTAATAGCTAAGATTACTATATCGACG | 0.387 log2 normalized fluorescence
29 | CCGGCTGAGGGGAGGTATTAATAGCTAAGATTACTATATCGACG | 0.438 log2 normalized fluorescence
